Measured values as given in PubChem BioAssay AID743126 (The Scripps Research Institute Molecular Screening Center, 2013).
Out of some 370,000 compounds screened, about 2,100 (0.57%) were called active.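 How the source made its calls: active means inhibition above mean plus 3 SD of compounds lying within the high and low control bounds (cut at about 19% in these data); inactive means the rest.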 For the sample, actives were picked, then their nearest neighbours and some compounds at random.

target: Group 3 secretory phospholipase A2 (Homo sapiens) (UniProt Q9NZ20); assay: HGIII-sPLA2 enzyme inhibition – biochemical, QFRET, BODIPY PC-A2 liposome substrate, primary screen (AID 743126); settings: QFRET BODIPY PC-A2 liposome hydrolysis, fluorescence; at 12.2 µM; hits give high values;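 further: 0% = median of test compound wells and 100% = no enzyme DMSO wells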
Sequence (Q9NZ20 whole entry, looked up): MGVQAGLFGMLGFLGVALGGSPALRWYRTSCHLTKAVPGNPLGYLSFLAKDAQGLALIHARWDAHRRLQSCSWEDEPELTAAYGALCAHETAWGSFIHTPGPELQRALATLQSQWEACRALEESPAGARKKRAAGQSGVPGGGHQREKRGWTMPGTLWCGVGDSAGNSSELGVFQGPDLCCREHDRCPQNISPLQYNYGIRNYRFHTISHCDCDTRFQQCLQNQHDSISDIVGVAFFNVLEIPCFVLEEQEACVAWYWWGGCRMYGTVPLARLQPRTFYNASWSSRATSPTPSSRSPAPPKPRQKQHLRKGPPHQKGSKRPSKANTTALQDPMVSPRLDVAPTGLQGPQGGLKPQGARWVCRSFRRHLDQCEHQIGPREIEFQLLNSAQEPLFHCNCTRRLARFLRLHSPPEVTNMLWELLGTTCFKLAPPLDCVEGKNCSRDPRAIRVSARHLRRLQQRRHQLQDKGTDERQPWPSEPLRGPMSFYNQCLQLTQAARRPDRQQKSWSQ

inhibition, inactive:
Cc1ccc(-n2c(COc3ccccc3)nnc2SCC(=O)Nc2ccc3c(c2)OCCO3)cc1 -18.3%
COc1ccc(Cn2ccc3ccc(-c4ccc5ccn(Cc6ccccc6C)c5c4)cc32)cc1 3.9%
FC(F)(F)c1cccc(NC(=S)OC2CCC23CCC(c2ccccc2)CC3)c1 (stereo unspecified) -7.1%
C=CCN1C(=O)[C@@H](CC(=O)NCC2CCCCC2)[C@]2(C(=O)OC)CCCCC=C12 -6.71%
COc1ccccc1CC(=O)Nc1ccc(S(=O)(=O)N2CCCC2)cc1 -5.06%
C[C@@H]1ON(C)[C@H]2C[C@H]3c4[nH]c5cccc(-c6ccc7c(c6)OCO7)c5c4CCN3C[C@@H]12 -5.9%
CCOC(=O)[C@@]12CCC3=C1N(CCC3)C(=O)[C@H](CC(=O)N1CCN(C(=O)c3ccco3)CC1)C2 8.67%
O=C(NN=Cc1ccco1)C(=O)Nc1ccc(Cl)c([N+](=O)[O-])c1 3.31%
Cc1ccc(NCc2n[nH]c(=S)n2-c2ccccc2)cc1Cl 12.3%
CSC1=NCCN1C(=O)Cc1cccc2ccccc12 7.18%
CC(C)CNS(=O)(=O)CC1NCCc2ccccc21 (stereo unspecified) 3.21%
CC(C)(C)OC(=O)NCCc1ccccc1/C=C/S(=O)(=O)NCc1ccc(F)cc1 -1.5%
C=CC[n+]1c(-c2ccc(C)cc2)csc1NNC(=O)Nc1ccccc1 2.33%
CCn1c(-c2ccncc2)n[nH]c1=S 3.35%
Cc1nnc(SCCCn2c(N3CCCCC3)nc3c2c(=O)[nH]c(=O)n3C)s1 -3.33%
CN(C)S(=O)(=O)c1cccc(C(=O)N/N=C\c2ccco2)c1 1.45%
CCn1c(SCC(C)=O)nc2sc3c(c2c1=O)CCCC3 -63%
CN1C(=O)c2cc(NS(C)(=O)=O)ccc2OC[C@@H]2O[C@@H](CC(=O)NCc3ccc(-c4ccccc4)cc3)CC[C@H]21 -2%
Cc1cc(C)nc(NC(=S)N2CCN(c3ccc(C(F)(F)F)cn3)CC2)c1 11.2%
COC(=O)c1ccccc1-n1cc(COC(=O)NCCc2ccccc2)nn1 6.94%
C=CS(=O)(=O)N(Cc1nnn(Cc2ccccc2)c1Br)[C@H](C(=O)OC)C(C)C 4.97%
O=[N+]([O-])c1ccccc1S(=O)(=O)Nc1cccc2cccnc12 6.98%
N#CCC[C@H]1CC[C@]2(CCCN(Cc3ccc(Cl)cc3)C2)O1 5.78%
Cc1ccccc1-n1c(SCC(=O)Nc2cccc3ccccc23)nc(O)cc1=O -4.85%
C=CCN1C(=O)[C@@H](CC(=O)NCCCCc2ccccc2)[C@]2(C(=O)OCC)CCCCC/C=C/12 -9.75%
Cc1ccc(Nc2ccccc2N)cc1 -1.96%
COc1ccc(-n2c(SCC(=O)NC3CCCC3)nnc2-c2ccncc2)cc1 12.7%
COc1ccc(-n2c(COc3ccccc3)nnc2SCC(=O)Nc2ccc3c(c2)OCO3)cc1 -23.7%
COc1ccc(-n2c(SCC(=O)Nc3ccc4c(c3)OCCO4)nnc2-c2ccc(Cl)cc2)cc1 0.31%
CC(C)CNC(=S)NNC(=O)c1nn(C)cc1Cl 17.9%
Cc1nc(NC(=O)c2ccc3c(c2)OCCO3)ccc1Br 4.96%
O=C(CSc1nnc(COc2ccccc2)n1Cc1ccco1)c1ccc2ccccc2c1 -53.5%
CCCc1cc(-c2n[nH]c(=S)n2Cc2ccccc2)cs1 2.87%
COc1cccc(Nc2nnc(SCC(=O)N3CC(C)OC(C)C3)s2)c1 (stereo unspecified) 13.8%
CC(C)(C)NC(=O)Cn1c(SCC(=O)Nc2nccs2)nc2ccccc21 3.98%
CCCCNC(=O)C[C@H]1C[C@@]2(C(=O)OC)C(=C[C@H](COCc3ccccc3)O[C@@H]2C)N(Cc2ccc(Cl)cc2Cl)C1=O -3.1%
CCOC(=O)C1(Cc2cccc(OC)c2)CCCN(S(=O)(=O)c2cccnc2)C1 (stereo unspecified) 1.51%
COC(=O)[C@]1(C#N)CC(=O)N(CC2CCCCC2)[C@@H]1c1ccccc1 4.27%
C=CCN1C(=O)[C@@H](CC(=O)N2CCN(C(=O)OCC)CC2)[C@]2(C(=O)OCC)CCCCC/C=C/12 3.8%
COc1cc(C(=O)NCC(=O)NCCSc2ccc(Br)cc2)cc(OC)c1OC -0.46%
Cc1cccc(NC(=S)NCc2ccc3[nH]c4c(c3c2)CCCC4)c1 -9.81%
CCC[C@H]1C(=O)CC[C@@]23CCCN2C(=O)CCC[C@@H]13 9.16%
C=CCN1C(C(=O)OC)CN(Cc2cn(Cc3ccccc3)nn2)CCS1(=O)=O (stereo unspecified) 1.48%
Cc1ccc(-c2nnc(SCC(=O)Nc3ccc(Oc4ccccc4)cc3)n2Cc2ccco2)cc1 -6.88%
C=C(C)C#CC(Cc1ccccc1)N(CC1CC1)/C(N)=N/C(=O)OCc1ccccc1 (stereo unspecified) 7.88%
COC(=O)c1cccnc1NC(=S)NC(C)C 11.5%
Cc1ccccc1CS(=O)(=O)Cc1ccc(C(=O)Nc2ccc(Cl)cc2)o1 -4.56%
Cc1cccc(NC(=S)NCCc2ccc(F)cc2)c1C 8.1%
Fc1ccccc1Cc1ccc(Cl)nn1 9.12%
Cc1nc2ccc(C(=O)N3CCN(C(=O)C(C)(C)C)CC3)cc2n1C1CCCC1 3.1%
CCn1c2ccccc2c2cc(NC(=O)CSc3nnc(-c4ccccc4)n3-c3ccc(C)cc3)ccc21 -1.34%
O=C(CSc1nc2ccccc2s1)NN=Cc1ccc(O)cc1O -23%
Cc1ccccc1NC(=O)Cn1nnc(-c2ccccc2F)n1 -6.88%
O=C(Nc1nc2ccc(Cl)cc2s1)c1cc(-c2ccc(Cl)cc2)nc2ccccc12 13.3%
COC(=O)[C@@]12CCCCC3=C1N(CCC3)C(=O)[C@H]2CC(=O)NCc1cccc2ccccc12 -12%
Cc1cc(C)n2ncc(C(=O)Nc3ccc4c(c3)OCCO4)c2n1 0.96%
COc1ccc(C2CC=C(C(=O)O)C(c3ccccc3F)N2S(=O)(=O)c2ccc(C)cc2)cc1OC (stereo unspecified) -7.23%
COc1ccc(N2CCN(CCNS(=O)(=O)c3ccc(C(C)(C)C)cc3)CC2)cc1 -8.25%
COc1cccc(N(C)C(=O)[C@@H](C)[C@@H](O)c2ccc3ccccc3c2)c1 -10.3%
Cc1cc(C(=O)NN=C/C=C/c2ccco2)n[nH]1 13%
COc1ccc(Cl)cc1C(=O)NNC(=O)c1nc2nc(C)cc(C)n2n1 5.45%
O=C(Cc1c(Cl)cccc1Cl)NC1CC1 2.07%
N#CC1(Nc2ccc3c4c(cccc24)CC3)CCCCC1 -35.6%
Cc1nn(C)cc1C(=O)NNC(=S)Nc1ccc(Cl)cc1 7.95%
O=C(NNc1cc(Cl)cc(Cl)c1)c1c(F)cccc1Cl 3.94%
O=C(CC(=O)N/N=C\c1cccc(Cl)c1Cl)NCc1ccccc1 -20.8%
CC(NS(=O)(=O)c1ccc(OCC(=O)N2CCCC2)cc1)c1ccccc1 (stereo unspecified) 5.02%
Cc1ccc(-n2c(SCC(=O)Nc3ccc(S(=O)(=O)Nc4nccs4)cc3)nnc2-c2cccnc2)cc1 -21.7%
COc1ccc(C(=O)NCCSc2ccccc2C)cc1 -6.45%
COC(=O)C1CN(Cc2cn(Cc3ccc(F)cc3)nn2)CCS(=O)(=O)N1Cc1ccc(Cl)cc1 (stereo unspecified) -11.8%
CC(=O)O[C@@]1(C(C)=O)CCC2[C@H]3C=C(C)C4=CC(=O)CC[C@@]4(C)C3CC[C@]21C (stereo partly specified) 14%

inhibition, active:
CSc1ccc(NC(=O)/C=C/C(=O)O)cc1 22.1%
Cn1cc(Cl)c(C(=O)NNC(=S)Nc2cccc(Cl)c2)n1 42.2%
C=CCNc1scc(-c2ccccc2)[n+]1CC=C 20.2%
Cc1ccccc1NC(=O)C1CCN(c2ncccn2)CC1 19.5%
N#CC1(Nc2ccc(-c3ccc(Cl)cc3)cc2)CCCC1 23.6%
Cn1c2c(c(=O)n(C)c1=O)C1c3ccccc3OCC1C(C)(C)O2 (stereo unspecified) 20.6%
CC(C)=CCCC1(C)C=Cc2c(ccc3c2[nH]c2cc(O)c(C)cc23)O1 (stereo unspecified) 22.9%
Cc1cc(-c2n[nH]c(=S)n2-c2ccc(C)c(C)c2)no1 20.5%
COc1cccc(NC(C)=[N+](C)CCNS(=O)(=O)c2ccc(Cl)cc2)c1 22.1%
CC(C)(c1ccccc1)c1ccc(OCCN)cc1 23.6%
C/C(=N/NC(=O)c1cc(Cl)ccc1O)C12CC3CC(CC(C3)C1)C2 22.8%
C=CCn1c(C23CC4CC(CC(C4)C2)C3)n[nH]c1=S 23.5%
C#CCCCc1nc2ccccc2c(=O)n1N 21.1%
Cc1ccc(C2CC(c3cccc(C)c3)n3nc(N)nc3N2)cc1 (stereo unspecified) 25.2%
O=C(NNc1ccccn1)c1ccc(Cl)nc1 21.1%
